LASV entry inh – qHTS for Inhibitors of binding or entry into cells for Lassa Virus | Lassa virus pseudotype entry inhibition, cell reporter | hit rate 1.2% among 300,000 | Potency, µM (doses to about 37.9 µM), inactives show top-dose activity change, negative = inhibition, most hits filed as inhibitors; calls by dose curve; tested in HEK293 cells; further: potency means the concentration at half of the fitted maximal effect; nearly all actives have a fitted effect of over 50% in size
VACV Venus inh – qHTS for Stage-Specific Inhibitors of Vaccinia Orthopoxvirus: Venus Reporter Primary qHTS. Vaccinia virus Venus reporter expression, fluorescence. Potency, µM (doses to about 36.5 µM), inactives show at the top dose activity change, negative = inhibition, actives largely listed as inhibitors. hit rate 0.46% among 330,000. AID 720580, 2013; calls by dose curve; tested in A549 cells; further: potency means the concentration at half of the fitted maximal effect; nearly all actives have a fitted effect of over 30% in size
HCMV antiviral – qHTS Assay for inhibitors of the human cytomegalovirus (HCMV); HFF cells, HCMV-luciferase reporter, 72 h; hits give low values; activity change, negative = inhibition, % at 57.5 µM; hit rate 4.5% among 410,000; in the data active means activity change below about -60%; inconclusive means no clear call, values can overlap the other calls; inactive means above about -39%
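Two-dose cell screen: HFF monolayers treated with compounds and infected with luciferase-expressing HCMV at 1 PFU/cell, 72 h at 37C, then lysed for luciferase measurement.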
VACV mCherry inh – qHTS for Stage-Specific Inhibitors of Vaccinia Orthopoxvirus: mCherry Reporter Primary qHTS. hit rate 0.63% among 310,000. Vaccinia virus mCherry reporter infection, fluorescence. Potency, µM (doses to about 36.5 µM), without a hit: at the highest dose activity change, negative = inhibition, usual class: inhibitors; calls by dose curve; tested in A549 cells; further: potency means the concentration at half of the fitted maximal effect; nearly all actives have a fitted effect of over 35% in size
Marburg entry inh – qHTS for inhibitors of binding or entry into cells for Marburg Virus | Potency, µM (doses to about 37.8 µM), for inactives: at the top dose activity change, negative = inhibition, most hits filed as inhibitors | Marburg virus pseudotyped entry inhibition, cell reporter | hit rate 1.8% among 300,000 | AID 540276, 2011; calls by dose curve; tested in HEK293 cells; further: potency means the concentration at half of the fitted maximal effect
FMDV antiviral – High Throughput Screening for Foot and Mouth Disease Virus Antivirals; AID 1159524, 2015; hit rate 1.2% among 410,000; FMDV antiviral cell-based qHTS; Potency, µM (highest dose often 57.9 µM), inactives show top-dose activity change, negative = inhibition, hits mostly inhibitors; calls by dose curve; tested in HEK293T cells; further: read-out not given here; potency means the concentration at half of the fitted maximal effect; nearly all actives have a fitted effect of over 45% in size
* = called active by the depositor; i = inactive; ? = inconclusive; . = no result given; + = active, no number; [ ] = another dose, or the depositor's remark. Compounds with a hit are over-represented: about 6.5% of the library has one in this group of screens. On the % scale 0 is the no-effect control and ±100 the full control effect.

SMILES | LASV entry inh | VACV Venus inh | HCMV antiviral | VACV mCherry inh | Marburg entry inh | FMDV antiviral
COc1cccc(C(=O)/C=C/c2ccc(N3CCCCC3)c([N+](=O)[O-])c2)c1 | -5.2% | ? | -4.1 | ? | 7.3% | ?
CCc1cccc(NC(=O)c2ccc3c(=O)n4nc(Nc5ccccc5OC)sc4nc3c2)c1 | ? | 3.98µM* | -88.0* | 3.98µM* | . | 0.0%
CC(C)(C)c1ccc(OCCCNC2CCCC2)cc1 | ? | -26.1% | -10.4 | -18.1% | 6.31µM* | -16.7%
Cn1c(=O)[nH]c(=O)c2c1nc([N+](=O)[O-])n2Cc1ccccc1 | ? | 10µM* | -97.2* | ? | ? | 7.94µM*
CN(C)c1ccc(-c2cc(NCc3cccnc3)ncn2)cc1 | . | 0.0% | . | -5.0% | . | 50.7%
CCOc1ccc(OCC(=O)Nc2nccs2)cc1 | ? | -6.4% | . | -2.2% | ? | 8.91µM*
CCOc1ccc(S(=O)(=O)Nc2cc3c(C(=O)OCc4ccccc4)c(C)oc3c3ccccc23)cc1 | ? | -20.3% | -84.0* | -26.2% | ? | 6.4%
Cc1ccc(Nc2sc(C(=O)c3ccccc3)c(N)c2C(=O)Nc2ccc(Cl)cc2)cc1 | -5.7%[46.1 µM] | ? | -103.1* | ? | . | -52.9%
Cc1ccc(N/C(N)=N/c2nc3c(c(=O)[nH]2)CCCC3)c(C)c1 | ? | -9.0% | -26.8 | -1.8% | ? | .
O=C1CSC(c2nn(-c3ccccc3)cc2-c2cc3ccccc3oc2=O)N1Cc1ccco1 (stereo unspecified) | ? | -24.4% | 119.3 | -12.2% | ? | .
Cc1ccccc1C(=O)NNC(=O)CCc1ccccc1 | 5.4% | -1.9% | -22.3 | -7.3% | -8.9%[46.1 µM] | -2.2%
Cc1cc(C)cc(NC(=O)c2oc3ccc4c(c3c2C)C(=O)CC(C)(C)O4)c1 | 6.8%[46.1 µM] | -4.1% | -105.3* | -8.1% | . | -2.6%
Cc1ccc(-n2ncc(C(=O)NCCCN3CCCCC3)c2C2CCN(C(=O)OC(C)(C)C)CC2)cc1 | ? | -13.9% | + | -14.9% | . | -18.6%
Cc1ccccc1-n1c(SCC(=O)N/N=C/c2c(C)nn(-c3ccccc3)c2C)nc2ccccc2c1=O | ? | ? | 0.0 | -27.0% | 7.31µM* | -22.7%
CC(CCCN1CCCC1)Nc1ccnc2cc(Cl)ccc12 (stereo unspecified) | 5.4%[46.1 µM] | -8.0% | ? | ? | 3.55µM* | 13.2%
Cc1ccc2[nH]c3c(N4CCN(Cc5ccccc5)CC4)ncnc3c2c1 | ? | ? | -106.5* | ? | ? | 11.2µM*
CCCc1c(-c2cccc(F)c2)ncn1Cc1ccccc1OC | . | -3.7% | -16.2 | -5.7% | . | -1.3%
Oc1ccccc1Oc1c(F)c(F)nc(N2CCCC2)c1F | 4.61µM* | . | -13.3 | . | ? | 4.6%
Cc1cccc(CNC(=O)Cn2c(-c3cccs3)cc3ccccc32)c1 | -1.1%[46.1 µM] | 5.6% | 6.0 | -19.2% | . | -19.0%
Cc1ccc(C(C2=C(O)CC(C)(C)CC2=O)C2C(=O)CC(C)(C)CC2=O)s1 (stereo unspecified) | ? | . | -9.4 | . | 1.6% | ?
COC(=O)C1=C(C(=O)OC)[C@@H]2Nc3ccccc3[C@@]23C[C@@H](C(=O)OC)N(C(=O)Nc2ccc(C(F)(F)F)cc2)C3=N1 | . | . | . | . | -15.4%[14.2 µM] | .
O=C(NC(=S)Nc1ccccc1Br)C1CC1 | . | . | 37.6 | . | . | 10.8%
COc1ccc(CCNC(=O)CCc2c(C)c3ccc(O)c(C)c3oc2=O)cc1 | -7.3%[46.1 µM] | -9.4% | -20.4 | -9.7% | -4.6%[46.1 µM] | -2.7%
Oc1ccc(-c2cn3ccccc3n2)cc1 | . | . | 72.3 | . | . | 9.6%
Clc1ccc(OCCn2c(-c3ccco3)nc3ccccc32)cc1 | 8.1% | . | -74.6* | . | -16.5% | -28.6%
SMILES | LASV entry inh | VACV Venus inh | HCMV antiviral | VACV mCherry inh | Marburg entry inh | FMDV antiviral
CCCNC(=O)N1CCC2(CC1)CN(C(=O)c1ccccc1)[C@H](CO)c1[nH]c3cc(OC)ccc3c12 | . | . | -2.4 | . | . | .
COc1ccc(C2C(C(=O)N3CCCCC3)CCC(=O)N2c2cc(OC)c(OC)c(OC)c2)cc1 (stereo unspecified) | 7.3µM* | . | . | . | 10.5% | -18.3%
CN(C)CCN(Cc1ccco1)c1ccccn1 | ? | 8.5% | -2.0 | i | -11.4%[46.1 µM] | 29.8%
COc1ccc(S(=O)(=O)N(CC(=O)N2CCC(C)CC2)c2ccc(C)cc2)cc1 | 7.08µM* | -6.9% | -5.5 | -5.9% | -5.2%[46.1 µM] | 58.1%
COc1cccc(CC2(CO)CCCN(Cc3ccc(C)s3)C2)c1 (stereo unspecified) | 0.5% | -10.3% | -20.2 | -24.3% | ? | -19.2%
COc1ccc2c(c1)c1c(c(=O)n(-c3cccc(C)c3)c(=O)n1Cc1cccc(Cl)c1)n2C | 1.4%[46.1 µM] | -12.3% | -67.3* | -11.0% | . | -4.1%
O=c1oc2ccccc2n1Cc1cccc(F)c1 | . | . | ? | . | . | 3.0%
Clc1ccccc1CN1CCC(Cc2ccccc2)CC1 | -4.2% | -17.4% | -101.0* | -22.6% | ? | -2.5%
Cc1cccc(-c2noc(CCCC(=O)Nc3cccnc3)n2)c1 | -7.5% | -5.4% | -25.1 | -20.7% | -28.6% | -23.7%
O=C(Cc1c[nH]c2ccccc12)N/N=C/c1ccccc1O | . | . | -26.5 | . | . | 78.7%
CSc1ccc(C2c3c(oc4ccc(F)cc4c3=O)C(=O)N2c2ccc(C)cn2)cc1 (stereo unspecified) | -8.5%[46.1 µM] | -7.0% | 6.7 | -9.9% | 9.4%[46.1 µM] | 19.6%
COc1ccccc1NC(=O)Nc1ccc(F)c(F)c1 | -24.3%[46.1 µM] | -18.1% | -102.4* | -12.2% | -19.5%[46.1 µM] | 9.4%
COc1ccc2c(C)cc(Sc3nnnn3-c3ccccc3)nc2c1 | 0.794µM* | -12.9% | -101.0* | ? | 13.6% | 0.0%
CC(C)CC(NC(=O)c1ccc(Cl)cc1)C(=O)OCC(=O)c1ccc2c(c1)NC(=O)CO2 (stereo unspecified) | ? | ? | -103.4* | ? | ? | ?
O=C(N/N=C/c1ccc(OC(F)F)cc1OC(F)F)NC1CCCCC1 | 11.2µM* | -12.9% | -31.0 | -0.7% | 1.6%[46.1 µM] | -26.6%
O=C(COC(=O)c1ccc(Br)o1)NCc1ccc2c(c1)OCO2 | 25.7% | -13.9% | 7.0 | i | -14.7% | -17.0%
CC(NS(=O)(=O)c1cccc(C(=O)NCc2ccncc2)c1)c1ccccc1 (stereo unspecified) | . | . | -99.6* | . | . | -3.9%
CCN(CC)S(=O)(=O)c1ccc(C(=O)NCCSc2c[nH]c3ccccc23)cc1 | 25.9µM* | -9.1% | 3.9 | 3.6% | -11.3% | -10.1%
Cc1ccc(C(=O)Nc2ccc(NC(=O)c3ccco3)c(C)c2)cc1 | ? | -6.8% | -27.4 | 76.3% | ? | 8.2%
COc1ccc2nc(NC(=O)CNS(=O)(=O)c3cccs3)sc2c1 | 12.5% | -18.9% | 39.4 | -2.4% | 1.9% | .
CCN1C(=O)[C@H]2[C@H]3[C@H](O)[C@H](O)C/C(=N\OCC[C@@H]4C=C[C@H](OC(C)=O)[C@@H](COC(C)=O)O4)[C@@H]3CC[C@H]2C1=O | . | . | . | . | -14.6%[14.2 µM] | .

Source: PubChem
